Laboratory results published in the supplement of paper PMC6555819.

system: VDR:RXRa (NR concentration 270 nM, RXRa partner concentration 90 nM); experiment: PBM binding z-score (relative to random genomic background probes); higher = stronger binding; sequences stand for … in GC…GCGATTGACAGCGTAGAATGAAGG
Experimental: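 Protein-binding microarray (Agilent 4x180K custom design, double-stranded 60-nt probes: 5' GC cap, 34-nt variable region, 24-nt constant primer region; full probe sequence given). Purified or IVT nuclear receptor:RXRα heterodimers (3:1 NR:RXRα, mostly 270:90 nM) or homodimers were incubated for 1 h in PBS with 2% milk and no ligand, then detected with Alexa488 antibodies. Fluorescence from o1-orientation probes (~5 replicates averaged) was converted to z-scores against 500 random hg19 background probes. Variable regions are seed direct-repeat (DR0–DR5) sites, all their single-nucleotide variants and half-site ablations.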

Sequence	PBM binding z-score
GGAACGAGGGCATTCGAGTTGCTAGCATGGCGAT	2.71
TGCCAAAGTTCAAAGGTAACGTAAGTATCCACAC	4.97
CAAACTAGTTCACGAAAGGTCAAAGTCGAATGAC	6.33
TAGACTAGGTCATGGGCCAGTATACCACGCGAAC	1.76
CTCGAAACGTCGTGCTCAGGTGAGTATACCAAAC	-0.365
TCAGCCAGGTGAAGGTAACTCAGGTACGCAGTCG	0.261
GCTAGCAGGCCATTTGGGTCACTTAATGACGGGC	0.902
AGTCAAAGTTAATCTAGGTAACGTAAGATATGCT	-0.0868
GCATATAGGTAATACCAGGTGAAAGTCCGATTGT	-0.00851
CCTTACGCGTCAAGGTTATAGCACGGGTGGTACG	0.442
CCTAGTTGGTCAGGAGGTCACACACCGGATATGA	4.06
CCGACTGGGGCGTAAGGTTACCATAAGCCAGCCC	0.154
AGAATGAGGTTAACATCAGGGAAACAGAATACAT	1.75
TCTAGCAGGCCAGAGGGTCACTCCAGAGGTACGG	0.993
TAGCCTAGGTCATTCAGGGGCCGGTATAGAAAGC	2.63
CCTACTGGGCCATAGGTCATTGATTCCAATGCTC	2.17
CCTGCTAGGTCAATTGTCAGCTAAAGCAGCTCGC	0.479
ATATGTAGTTTAGCTGGGGTCATTCAGACTAGGC	5.22
TCTGCTATGTCAGTTGGTCAGCTAACGAGCTGCC	-0.176
CCTTACAGGTCACTGACAGGTTATAGCATTTGGA	3.8

Sequence	PBM binding z-score
AGAATGAGGTTATACGTAGAGCAGGGAAGAAAGT	1.23
ATCGAACGGTCGTGAGGTGAGTATACAGAAAGGC	-0.0539
ATCGAAAGGTCGACTAGGTGAGTATACACCGTTT	3.25
CCTAGTAGTTGACCATAAGGGCAACCGAAGCTCG	0.633
ATATGTAGGTTAAGGGTCAATCAGGTTGGTTCGC	5.61
TCTGCTAGGTCAACGATGGTCTGCTAATCTGCTA	0.981
CGAACCAGGTCAGAACAGGACAGTGAAGGATGAT	1.44
TCTTGTAGATCAACAGGAGGTTTAGAAAGATCGA	0.171
CCTACTGGGCCATGGTCATTGATCAGTCAAAGCA	-0.434
GGAACGAGGGCATACGAGTTGATAGCATGGCGAT	2.73
ACTAGTTGGTCAGCTGCGGTCACACACAATTCGG	0.586
CCTCGGAGGACAACAGGAGGTTAGAGCTGCCAGA	-0.265
TGGCCTAGGTCAGATCGGGCCAGTATACGCTATA	0.424
GCTCGGAGGACAAGGTCATAGCTTTGTCCGTAGA	3.33
CAGCCTAGGTCAGGGCCAGTATCGGAGGAACGTT	-0.0138
CCGACTCGGGCATAAGGTTACCATAAGCCAGCCC	-0.121
CCTTGCGGGTCACTCCAGGTTATAGCATCGGAGT	3.51
TAGCCTACGTCATTGGGCCAGTATAGTACGCATC	-0.617
GCTAGTTGGTCATTAAAAGGTCACACACCGGTCG	4.42
CCGGACAGGTGAGAAGGTAACTCAGCCTCGATTA	-0.403
